Measurements as given in PubChem BioAssay (NCI).
Compounds without any hit were thinned out: in the full panel of roughly 79,000, 15% have a hit. Activity calls are given as the source filed them. No stated cut-off is given here; in the data, active means growth inhibition above about 70%; inactive means the rest.

Tests used:
[1] = NCI Yeast Anticancer Drug Screen. Data for the rad50 strain (AID 155);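 further: 0% = growth of vehicle-only cultures of the same strain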; details: S. cerevisiae rad50 strain growth inhibition; at 50.0 µM; active compounds read high
Summary of the method: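 Yeast carrying a defined DNA repair defect were exposed to test compounds, and growth was compared with vehicle-treated controls to give percent inhibition.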

[2] = NCI Yeast Anticancer Drug Screen. Data for the mec2-1 strain (AID 157); details: S. cerevisiae mec2-1 strain, at 50.0 µM, active compounds read high
Summary of the method: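 Each compound was tested on mec2-1 yeast, a strain altered in DNA damage repair or cell cycle control. Growth inhibition is reported relative to vehicle.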

[3] = NCI Yeast Anticancer Drug Screen. Data for the sgs1 mgt1 strain (AID 161);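 further: 0% = growth of cultures given vehicle only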; details: S. cerevisiae sgs1 mgt1 strain, at 50.0 µM, active compounds read high
Summary of the method: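 Read-out: growth inhibition vs vehicle controls. Cells: mutant yeast strain deficient in DNA damage repair.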

[4] = NCI Yeast Anticancer Drug Screen. Data for the cln2 rad14 strain (AID 165);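 further: 0% = growth equal to vehicle treated cultures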; details: S. cerevisiae cln2 rad14 strain, at 50.0 µM, active compounds read high
Summary of the method: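 Test compounds were added to cln2 rad14 yeast cultures; inhibition of growth was then determined by comparison with vehicle treatment.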

[5] = NCI Yeast Anticancer Drug Screen. Data for the bub3 strain (AID 167); details: S. cerevisiae bub3 mutant strain, at 50.0 µM, active compounds read high
Summary of the method: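 Compounds were applied to a genetically altered yeast strain carrying a cell-cycle control defect. Growth inhibition was scored against vehicle-treated controls.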

[6] = NCI Yeast Anticancer Drug Screen. Data for the mlh1 rad18 strain (AID 175); details: S. cerevisiae mlh1 rad18 strain growth inhibition; at 50.0 µM; active compounds read high
Summary of the method: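 Inhibition values reflect reduced growth of mutant yeast versus vehicle-treated controls following compound exposure; the mutations affect DNA damage repair.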

Measured: growth inhibition

COc1cc(C(c2ccc(O)c(OC)c2)c2ccc(O)c(OC)c2)ccc1O
inactive: [1] 31.9% | [2] 15.2% | [3] 34.6% | [4] 30.1% | [5] 4.95% | [6] 24.9%

O=C(Cc1ccccc1)NN1C(=O)/C(=C\c2ccc([N+](=O)[O-])cc2)SC1=Nc1ccccc1
inactive: [1] -2.8% | [2] -8.85% | [3] 52.1% | [4] 15.2% | [5] -18.9% | [6] 28.5%

COc1c(N)c(C)nc(Cl)c1C#N
inactive: [1] -10.1% | [2] 2.95% | [3] -2.7% | [4] -1.05% | [5] -0.75% | [6] 8.9%

Oc1c(Br)cc(CN(Cc2cc(Br)c(O)c(Br)c2)C2CCCCC2)cc1Br
inactive: [1] -2.75% | [2] -6.5% | [3] -21.3% | [4] -15.7% | [5] -23.1% | [6] 5.4%

Cc1nc(-c2cc3c(ccc4ccccc43)oc2=O)cs1
inactive: [1] 21.5% | [2] -8.85% | [3] -4.45% | [4] 25.8% | [5] -4.4% | [6] -21.5%

O=C1OCc2cccc3c2-c2c1cccc2C(=O)OC3
inactive: [1] -3% | [2] -5.7% | [3] -4.8% | [4] 16.2% | [5] -12.5% | [6] 6.7%

CN(CC(N)=O)C(=O)c1cnc2ccccc2c1
inactive: [1] 9.65% | [2] 18.6% | [3] -1.05% | [4] 8.05% | [5] 14.1% | [6] 0.4%

C(/C=C/C=C/Nc1ccc(N=Nc2ccccc2)cc1)=Nc1ccc(N=Nc2ccccc2)cc1
inactive: [1] -32.8% | [2] -38% | [3] -26.3% | [4] -1.65% | [5] -25.8% | [6] -30%

CC(CCC(=O)CS(C)=O)C1CCC2C3CCC4CCCCC4(C)C3CCC12C (configuration not stated)
inactive: [1] 34.1% | [2] -20.4% | [3] 25.8% | [4] 11.6% | [5] -4% | [6] 0.95%

COC1(C)O[C@@]2(C)c3ccccc3C(=O)[C@@]2(c2ccccc2)O1 (some centres not stated)
inactive: [1] -3.35% | [2] -0.05% | [3] 13.1% | [4] -11.5% | [5] 5.4% | [6] 18.5%

O=c1[nH]nc(Cc2ccccc2)n1CCCl
inactive: [1] 16.9% | [2] 13.8% | [3] 15.6% | [4] -3.7% | [5] 8.35% | [6] 11.5%

NC(=O)NC(=O)Cc1ccc([N+](=O)[O-])cc1
inactive: [1] 5.1% | [2] 0.1% | [3] 5.1% | [4] -5.15% | [5] 6.25% | [6] -0.35%

C[C@H](N)[C@@H](O)/C=C/c1ccccc1
inactive: [1] 8% | [2] -16.9% | [3] -0.05% | [4] -4.7% | [5] -9.7% | [6] -8.7%

O=c1oc2ccccc2cc1CCBr
inactive: [1] 16.4% | [2] 11.4% | [3] -6.1% | [4] -3.3% | [5] -9.2% | [6] -8.05%

O=C(O)CCCCCCCCC(=O)O
inactive: [1] -7.55% | [2] -39% | [3] 7.9% | [4] -12.6% | [5] -23.8% | [6] -17.6%

CC(=O)Nc1c(Cl)cc2c(c1Cl)Cc1cc(N(C)C)ccc1-2
inactive: [1] -13.6% | [2] -0.35% | [3] 0.5% | [4] 6.25% | [5] 1.75% | [6] -9.25%

c1ccc2c(c1)nc1n2C2CCC(C2)N1 (configuration not stated)
inactive: [1] 4% | [2] 10% | [3] 18.8% | [4] 21.9% | [5] 6.15% | [6] 15.7%

CCc1c(O)c2c([nH]c1=O)SC(C)(C)CC2=NCC(C)C
inactive: [1] -23.8% | [2] -33.5% | [3] -16.9% | [4] -2.45% | [5] -43.6% | [6] 9.15%

CN(C)[C@@H]1C(=O)C(C(=O)NCNC2CC(C)(C)N(O)C(C)(C)C2)=C(O)C2(O)C(=O)C3=C(O)c4c(O)cccc4[C@@](C)(O)C3CC12 (some centres not stated)
inactive: [1] -1.2% | [2] 30.6% | [3] 2.55% | [4] -37% | [5] -22.1% | [6] 24.6%

CCOc1cc(/C=N/NC(=O)C(O)C(O)C(O)C(O)CO)ccc1O (configuration not stated)
inactive: [1] 1.5% | [2] 38.6% | [3] 27.9% | [4] 4.45% | [5] 39.8% | [6] 30.6%

O=C1NN2CCN=C2c2ccccc21
inactive: [1] -60.5% | [2] -30% | [3] -22.7% | [4] -16.4% | [5] -6.5% | [6] -16.4%

CCOC(=O)N[C@@H]1C(CC(=O)OC)O[C@H]2OC(C)(C)O[C@H]21 (some centres not stated)
inactive: [1] 18.1% | [2] -7.2% | [3] 10.4% | [4] 7.4% | [5] -9.55% | [6] 6.25%

NC(CCCC(N)C(=O)c1ccccc1)C(=O)c1ccccc1 (configuration not stated)
inactive: [1] -13.7% | [2] 2.35% | [3] -1.5% | [4] -15.5% | [5] -11.3% | [6] 3.35%

COc1ccc(S(=O)(=O)N/N=C\c2cc(I)cc(I)c2O)cc1
inactive: [1] 27.9% | [2] 7.9% | [3] 25.2% | [4] 14.6% | [5] -1.8% | [6] 5.1%

COc1ccc(-c2cc(C(=O)Nc3cc(Cl)cc(Cl)c3)c3ccccc3n2)cc1
inactive: [1] -13.7% | [2] -18.6% | [3] -25.8% | [4] -0.85% | [5] -17.6% | [6] 1.55%

O=C(CC(=O)Nc1ccccc1)NNC(Sc1ccccc1)c1cc(N=Nc2ccc(Br)cc2)ccc1O (configuration not stated)
inactive: [1] 4.6% | [2] 14.1% | [3] 11.2% | [4] -10% | [5] -2.9% | [6] -4.7%

On1ccc(N2CCOCC2)cc1=NC1CCCCC1
inactive: [1] 25.9% | [2] 14.9% | [3] 14.5% | [4] 17.6% | [5] 3.7% | [6] 25.7%

NS(=O)(=O)c1cc2c(cc1Cl)NC(Cc1ccccc1)NS2(=O)=O (configuration not stated)
inactive: [1] -20.7% | [2] -4.55% | [3] -9.45% | [4] -7.2% | [5] 0.2% | [6] 18.4%

OC1=CC(=S)NC2CCCCC12 (configuration not stated)
inactive: [1] 32.2% | [2] 18.2% | [3] 45% | [4] 35.9% | [5] 29.4% | [6] 49.8%

CCC[n+]1ccccc1C
inactive: [1] -0.95% | [2] 19.4% | [3] -4.3% | [4] 1.35% | [5] 7.9% | [6] 3.65%

COc1n[n+]([O-])c(OC)cc1[N+](=O)[O-]
active: [6] 76.7%
inactive: [1] 51.7% | [2] 33.6% | [3] 33.9% | [4] 15% | [5] 17.6%

O=C1OCC(CN2CCC(n3c(=O)[nH]c4ccccc43)CC2)=C1c1ccccc1
inactive: [1] -12.2% | [2] -4.65% | [3] -7.15% | [4] -25.7% | [5] -10.6% | [6] -35.9%

COc1cccc(N=Cc2ccc(C=Nc3cccc(OC)c3)cc2)c1
inactive: [1] 5.95% | [2] -9.1% | [3] 11.1% | [4] -9.35% | [5] 27.7% | [6] -12.4%

CCCNc1nc2c(c(=O)n(C)c(=O)n2C)n1C
inactive: [1] -11.2% | [2] 0.1% | [3] 13.7% | [4] -29.7% | [5] 23.1% | [6] 7.9%

Nc1ccnc(SCCCCc2ccccc2)n1
active: [5] 74%
inactive: [1] 15.6% | [2] 64.4% | [3] 59% | [4] -6.15% | [6] 64%

O=C(Nc1ccc(Cl)cc1)OCCSc1nc2ccccc2s1
inactive: [1] -6.05% | [2] -30.1% | [3] 21.5% | [4] 9.35% | [5] 4.55% | [6] -3.9%

CCn1c2ccccc2c2ccc(N=Nc3ccccc3)cc21
inactive: [1] 36.8% | [2] 12.6% | [3] 19.2% | [4] -1.75% | [5] 22.8% | [6] 17.8%

CC1(CO)COC(c2ccccc2)=N1 (configuration not stated)
inactive: [1] 4.65% | [2] 2.85% | [3] 4.55% | [4] -8.9% | [5] -1.3% | [6] 0.75%

Cn1c(=O)c2c(n(C)c1=O)n(C)c(=O)n2C
inactive: [1] 18.3% | [2] 8.25% | [3] -18.9% | [4] 12.7% | [5] 1.85% | [6] 15.9%

O=c1cc2c(n[nH]1)CCCC2
inactive: [1] 8.85% | [2] 4.55% | [3] 2.55% | [4] 16.9% | [5] -0.75% | [6] 11.4%

O=NN(Cc1ccccc1)c1ccc(OCc2ccccc2)c(NC(=O)CCC2OCCO2)c1
inactive: [1] 6.95% | [2] 4.25% | [3] 30.4% | [4] 7.05% | [5] 39.9% | [6] 9.5%

S=C1NC(/C=C/c2ccccc2)Nc2ccccc21 (configuration not stated)
inactive: [1] 62.2% | [5] 27.6%
active: [2] 79.1% | [3] 73% | [4] 81.8% | [6] 88.2%
